Publication PMC12820563, “FoxP3 forms a head-to-head dimer in vivo and stabilizes its multimerization on adjacent microsatellites”
The full ranking holds about 16,000 sequences; the median of “rpm ratio (pull-down/input)” is about 0.5, and the highest 2% start at about 5.5. This excerpt belongs to a sample that is enriched for the highest values.

Molecular target: T1, MBP-FoxP3dN (Mus musculus, UniProt Q99JB6 188-423)
T1 sequence: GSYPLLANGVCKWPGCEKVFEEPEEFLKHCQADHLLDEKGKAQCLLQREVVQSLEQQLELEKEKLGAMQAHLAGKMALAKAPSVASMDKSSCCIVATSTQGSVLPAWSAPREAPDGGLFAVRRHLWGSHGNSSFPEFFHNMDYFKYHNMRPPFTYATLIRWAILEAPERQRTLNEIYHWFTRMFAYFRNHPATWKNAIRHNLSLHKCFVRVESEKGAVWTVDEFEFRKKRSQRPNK
Assay: PD-seq (MBP pull-down with sequencing); 20 mM Tris-HCl pH 7.5, 100 mM NaCl, 1.5 mM MgCl2, 0.4 uM protein, 0.1 uM dsDNA library, 30 min, room temperature, amylose pull-down; high values mean tight binding
Conditions: protein: recombinant; tags: His6-MBP; chain copies: 2; dsDNA, one strand shown
In short: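 In Tris pH 7.5 buffer with NaCl and MgCl2, 0.4 µM His6-MBP-tagged mouse FoxP3 or FoxP1 fragment lacking the N-terminus, from E. coli, met 0.1 µM Klenow-filled double-stranded degenerate DNA library for 30 min at room temperature. Three washes on amylose resin followed capture of the complexes, then proteinase K release of DNA, PCR barcoding and Illumina sequencing. Binding is taken as pooled-replicate reads-per-million enrichment of pull-down relative to input.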

| Sequence | binding signal |
| --- | --- |
| GATGATTGTTCTCCCAGCTGATGAATTAGCTCGCTCGAGTAAACAAATTTTCCTAATCTTTCTGTTCAAGCGCCATCTAC | 0.272 RPM ratio (pull-down/input) |
| GATGATTGTTCTCCCAGCTGATGAATTATGGCATTCGAGTAAACAAATTTTCCTAATCTTTCTGTTCAAGCGCCATCTAC | 5.55 RPM ratio (pull-down/input) |
| GATGATTGTTCTCCCAGCTGATGAATTAATTTATTCGAGTAAACAAATTTTCCTAATCTTTCTGTTCAAGCGCCATCTAC | 2.61 RPM ratio (pull-down/input) |
| GATGATTGTTCTCCCAGCTGATGAATTTGGGTGTTCGAGTAAACAAATTTTCCTAATCTTTCTGTTCAAGCGCCATCTAC | 1.11 RPM ratio (pull-down/input) |
| GATGATTGTTCTCCCAGCTGATGAATTGCCATCCTCGAGTAAACAAATTTTCCTAATCTTTCTGTTCAAGCGCCATCTAC | 0.935 RPM ratio (pull-down/input) |
| GATGATTGTTCTCCCAGCTGATGAATTATGTTCTTCGAGTAAACAAATTTTCCTAATCTTTCTGTTCAAGCGCCATCTAC | 1.3 RPM ratio (pull-down/input) |
| GATGATTGTTCTCCCAGCTGATGAATTGCCTGTGTCGAGTAAACAAATTTTCCTAATCTTTCTGTTCAAGCGCCATCTAC | 0.881 RPM ratio (pull-down/input) |
| GATGATTGTTCTCCCAGCTGATGAATTAGCTAAGTCGAGTAAACAAATTTTCCTAATCTTTCTGTTCAAGCGCCATCTAC | 0.231 RPM ratio (pull-down/input) |
| GATGATTGTTCTCCCAGCTGATGAATTCTGTTTGTCGAGTAAACAAATTTTCCTAATCTTTCTGTTCAAGCGCCATCTAC | 6.99 RPM ratio (pull-down/input) |
| GATGATTGTTCTCCCAGCTGATGAATTAGCCGGCTCGAGTAAACAAATTTTCCTAATCTTTCTGTTCAAGCGCCATCTAC | 0.203 RPM ratio (pull-down/input) |
| GATGATTGTTCTCCCAGCTGATGAATTTATGCATTCGAGTAAACAAATTTTCCTAATCTTTCTGTTCAAGCGCCATCTAC | 7.56 RPM ratio (pull-down/input) |
| GATGATTGTTCTCCCAGCTGATGAATTGAATTGATCGAGTAAACAAATTTTCCTAATCTTTCTGTTCAAGCGCCATCTAC | 0.917 RPM ratio (pull-down/input) |
| GATGATTGTTCTCCCAGCTGATGAATTTTATTGGTCGAGTAAACAAATTTTCCTAATCTTTCTGTTCAAGCGCCATCTAC | 4.94 RPM ratio (pull-down/input) |
| GATGATTGTTCTCCCAGCTGATGAATTTTTCTACTCGAGTAAACAAATTTTCCTAATCTTTCTGTTCAAGCGCCATCTAC | 0.279 RPM ratio (pull-down/input) |
| GATGATTGTTCTCCCAGCTGATGAATTTTCCCATTCGAGTAAACAAATTTTCCTAATCTTTCTGTTCAAGCGCCATCTAC | 0.252 RPM ratio (pull-down/input) |
| GATGATTGTTCTCCCAGCTGATGAATTGGTATGGTCGAGTAAACAAATTTTCCTAATCTTTCTGTTCAAGCGCCATCTAC | 1.45 RPM ratio (pull-down/input) |
| GATGATTGTTCTCCCAGCTGATGAATTTTGATATTCGAGTAAACAAATTTTCCTAATCTTTCTGTTCAAGCGCCATCTAC | 3.34 RPM ratio (pull-down/input) |
| GATGATTGTTCTCCCAGCTGATGAATTATCGGTCTCGAGTAAACAAATTTTCCTAATCTTTCTGTTCAAGCGCCATCTAC | 0.382 RPM ratio (pull-down/input) |
| GATGATTGTTCTCCCAGCTGATGAATTGAGACTTTCGAGTAAACAAATTTTCCTAATCTTTCTGTTCAAGCGCCATCTAC | 1.22 RPM ratio (pull-down/input) |
| GATGATTGTTCTCCCAGCTGATGAATTTCGCATCTCGAGTAAACAAATTTTCCTAATCTTTCTGTTCAAGCGCCATCTAC | 6.74 RPM ratio (pull-down/input) |

| Sequence | binding signal |
| --- | --- |
| GATGATTGTTCTCCCAGCTGATGAATTGTATTATTCGAGTAAACAAATTTTCCTAATCTTTCTGTTCAAGCGCCATCTAC | 5.22 RPM ratio (pull-down/input) |
| GATGATTGTTCTCCCAGCTGATGAATTCCGATTGTCGAGTAAACAAATTTTCCTAATCTTTCTGTTCAAGCGCCATCTAC | 1.93 RPM ratio (pull-down/input) |
| GATGATTGTTCTCCCAGCTGATGAATTGGTGAGATCGAGTAAACAAATTTTCCTAATCTTTCTGTTCAAGCGCCATCTAC | 0.341 RPM ratio (pull-down/input) |
| GATGATTGTTCTCCCAGCTGATGAATTTCACGGCTCGAGTAAACAAATTTTCCTAATCTTTCTGTTCAAGCGCCATCTAC | 0.24 RPM ratio (pull-down/input) |
| GATGATTGTTCTCCCAGCTGATGAATTCACGCATTCGAGTAAACAAATTTTCCTAATCTTTCTGTTCAAGCGCCATCTAC | 5.67 RPM ratio (pull-down/input) |
| GATGATTGTTCTCCCAGCTGATGAATTCTAGCATTCGAGTAAACAAATTTTCCTAATCTTTCTGTTCAAGCGCCATCTAC | 5.17 RPM ratio (pull-down/input) |
| GATGATTGTTCTCCCAGCTGATGAATTACGCCATTCGAGTAAACAAATTTTCCTAATCTTTCTGTTCAAGCGCCATCTAC | 5.04 RPM ratio (pull-down/input) |
| GATGATTGTTCTCCCAGCTGATGAATTGTTCAACTCGAGTAAACAAATTTTCCTAATCTTTCTGTTCAAGCGCCATCTAC | 0.485 RPM ratio (pull-down/input) |
| GATGATTGTTCTCCCAGCTGATGAATTTACGCATTCGAGTAAACAAATTTTCCTAATCTTTCTGTTCAAGCGCCATCTAC | 6.38 RPM ratio (pull-down/input) |
| GATGATTGTTCTCCCAGCTGATGAATTTCTTTGGTCGAGTAAACAAATTTTCCTAATCTTTCTGTTCAAGCGCCATCTAC | 1.03 RPM ratio (pull-down/input) |
| GATGATTGTTCTCCCAGCTGATGAATTTATGCAATCGAGTAAACAAATTTTCCTAATCTTTCTGTTCAAGCGCCATCTAC | 4.25 RPM ratio (pull-down/input) |
| GATGATTGTTCTCCCAGCTGATGAATTAATTCTGTCGAGTAAACAAATTTTCCTAATCTTTCTGTTCAAGCGCCATCTAC | 0.249 RPM ratio (pull-down/input) |
| GATGATTGTTCTCCCAGCTGATGAATTTCGCCATTCGAGTAAACAAATTTTCCTAATCTTTCTGTTCAAGCGCCATCTAC | 5.04 RPM ratio (pull-down/input) |
| GATGATTGTTCTCCCAGCTGATGAATTCTGTTGATCGAGTAAACAAATTTTCCTAATCTTTCTGTTCAAGCGCCATCTAC | 6.26 RPM ratio (pull-down/input) |
| GATGATTGTTCTCCCAGCTGATGAATTTTCTGTTTCGAGTAAACAAATTTTCCTAATCTTTCTGTTCAAGCGCCATCTAC | 0.343 RPM ratio (pull-down/input) |
| GATGATTGTTCTCCCAGCTGATGAATTGCCTTTGTCGAGTAAACAAATTTTCCTAATCTTTCTGTTCAAGCGCCATCTAC | 0.946 RPM ratio (pull-down/input) |
| GATGATTGTTCTCCCAGCTGATGAATTACGTGGGTCGAGTAAACAAATTTTCCTAATCTTTCTGTTCAAGCGCCATCTAC | 0.527 RPM ratio (pull-down/input) |
| GATGATTGTTCTCCCAGCTGATGAATTAGACAAATCGAGTAAACAAATTTTCCTAATCTTTCTGTTCAAGCGCCATCTAC | 0.417 RPM ratio (pull-down/input) |
| GATGATTGTTCTCCCAGCTGATGAATTGCATTTTTCGAGTAAACAAATTTTCCTAATCTTTCTGTTCAAGCGCCATCTAC | 3.02 RPM ratio (pull-down/input) |
| GATGATTGTTCTCCCAGCTGATGAATTTTTTGAATCGAGTAAACAAATTTTCCTAATCTTTCTGTTCAAGCGCCATCTAC | 0.229 RPM ratio (pull-down/input) |
